# High-throughput results: PubChem BioAssay, National Center for Advancing Translational Sciences (NCATS)
# An excerpt weighted towards active compounds, which were near 2.7% of everything screened.
# 12-LOX inh – Primary qHTS assay for inhibitors of human arachidonate 12S-lipoxygenase (ALOX12): Round 2 | Polyunsaturated fatty acid lipoxygenase ALOX12 (Homo sapiens), P18054 | purified 12hLO, xylenol orange hydroperoxide absorbance | Potency, µM (series often up to 108 µM), inactives show at the highest dose activity change, negative = inhibition, usual class: inhibitors | 580,000 tested, 1.1% active | AID 1671190, 2021; note: potency is the fitted concentration of half-maximal effect; % is set by controls: 0 for no effect and ±100 for the full control effect
#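 Hydroperoxide product was detected by ferrous iron/xylenol orange as the 573 to 405 nm absorbance ratio. Arachidonic acid at 40 uM (final) was turned over for 30 min at room temperature by 150 nM human 12hLO, pH 7.0 Hepes buffer, after 15 min compound preincubation.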
# Nrf2 ARE act – qHTS of Nrf2 Activators | Potency, µM (doses to about 46.1 µM), for inactives: at the highest dose activation, most hits filed as activators | 410,000 tested, 0.31% active | AREc32 ARE-luciferase reporter (MCF7-derived line), luminescence, 24 h; note: potency is the fitted concentration of half-maximal effect; % of control where 0% means no effect; nearly all actives have a fitted effect of over 65% in size
#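 Nrf2 activation is followed as ARE-luciferase induction in the AREc32 line after one day of compound treatment; luminescence is read with Steady-Glo.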
# A549 viability – Nrf2 qHTS screen for inhibitors: counterscreen for cytotoxicity; AID 504648, 2011; Potency, µM (doses to about 46 µM), for inactives: at the highest dose activity change, negative = cytotoxicity, hits mostly inhibitors; 390,000 tested, 0.16% active; A549 ARE-Fluc cells, CellTiter-Fluor viability, 18-24 h; note: potency is the fitted concentration of half-maximal effect; % is set by controls: 0 for no effect and ±100 for the full control effect
#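 Cytotoxicity counterscreen: CellTiter-Fluor fluorescence was measured in A549 ARE_Fluc cells after 18-24 h of compound exposure in a concentration series. The subsequent BugLite luminescent read reports ARE-luciferase activity.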
# ERG-DNA inh – qHTS for Small Molecule Inhibitors of the ERG Ets/DNA interaction; Transcriptional regulator ERG (Homo sapiens), P11308; fluorescence polarization, His-ERG Ets domain / labelled DNA; Potency, µM (doses to about 76.9 µM), for inactives: at the top dose FP activity, negative = inhibition, most hits filed as inhibitors; 370,000 tested, 0.028% active; AID 624246, 2012; active = well fitted inhibition curve with a large enough effect in the polarisation, with a control signal flat; inconclusive = small, poorly fitted or top-dose-only effect, or effect the other way, or a change in a side signal; inactive = no such curve, though single readings can be large or run the other way; the % refers to the polarisation;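 note: polarization taken with two DNA probes labelled with fluorescein and Texas red; potency is the fitted concentration of half-maximal effect; % of control where 0% means no effect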
# Target sequence (P11308 whole entry, looked up, the tested form may be a part): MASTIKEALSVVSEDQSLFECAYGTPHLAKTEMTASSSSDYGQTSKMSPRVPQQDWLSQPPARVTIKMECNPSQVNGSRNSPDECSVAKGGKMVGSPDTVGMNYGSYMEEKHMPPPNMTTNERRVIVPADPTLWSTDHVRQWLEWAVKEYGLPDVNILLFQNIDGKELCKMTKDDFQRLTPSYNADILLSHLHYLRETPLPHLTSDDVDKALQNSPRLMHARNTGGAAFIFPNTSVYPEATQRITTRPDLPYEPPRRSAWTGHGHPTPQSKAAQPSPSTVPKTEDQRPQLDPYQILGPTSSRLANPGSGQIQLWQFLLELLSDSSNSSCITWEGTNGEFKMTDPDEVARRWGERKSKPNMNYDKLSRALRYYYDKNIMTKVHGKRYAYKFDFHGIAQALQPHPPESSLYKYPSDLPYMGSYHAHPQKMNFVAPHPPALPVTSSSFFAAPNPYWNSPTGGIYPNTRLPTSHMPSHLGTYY
#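 His-tagged ERG Ets domain (1 uM in the protein solution; 300mM KCl, 50mM Tris-HCl, 1mM EDTA, 1mM DTT, pH 7.5) received compound, then a probe mix of 5 nM fluorescein-DNA and 100nM Texas-615-DNA. Fluorescence polarization was read for both dyes.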
# LDHA inh – qHTS assay for inhibitors of human lactate dehydrogenase; 480,000 tested, 0.15% active; AID 1347041, 2019; purified LDHA, NADH/diaphorase-resazurin fluorescence; active compounds read low; L-lactate dehydrogenase A chain (Homo sapiens), P00338; activity change, % (values are at about 110 or 230 µM); in the data active = activity change below about -30%; inconclusive = mostly about -25% to -30%;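 note: plate controls were DMSO wells for no effect and wells without enzyme for full effect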
#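 Remaining NADH was detected by diaphorase (0.133 mg/mL) converting 37 µM resazurin to fluorescent resorufin, read at 0 and 20 minutes. The preceding 5-minute room-temperature reaction used 2 nM LDHA, 0.2 mM sodium pyruvate and 0.06 mM NADH at pH 7.4.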
# Nrf2 inh – Nrf2 qHTS screen for inhibitors. A549 ARE-Fluc reporter, luciferase luminescence, 18-24 h. 360,000 tested, 2.1% active. AID 504444, 2011. Potency, µM (series often up to 46 µM), for inactives: top-dose activity change, negative = inhibition, actives largely listed as inhibitors; note: potency is the fitted concentration of half-maximal effect; % is set by controls: 0 for no effect and ±100 for the full control effect; nearly all actives have a fitted effect of over 60% in size
#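 Quantitative HTS in A549 cells stably bearing an antioxidant response element-firefly luciferase construct. Inhibition of Nrf2-driven transcription was scored by luminescence after 18-24 h of compound exposure at 37 °C.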
# * = called active by the depositor; ? = inconclusive; . = not tested or not shown; [ ] = another dose, or the depositor's remark. Unless noted, calls come from the whole dose curve; as a rule, active = well fitted curve in the direction sought with a large enough effect; inconclusive = small, poorly fitted or top-dose-only effect, or another doubt; inactive = no such curve, though single readings can be large; an effect the other way counts as inactive or inconclusive.
SMILES,12-LOX inh,Nrf2 ARE act,A549 viability,ERG-DNA inh,LDHA inh,Nrf2 inh
CC(C)C(C)NC(=O)CSc1ccc2ccccc2n1 (stereo not drawn),21%,.,.,.,-32*,.
COC(=O)c1sc2nc(N3CCOCC3)c3c(c2c1N)CCN(C)C3,?,.,.,.,4,.
CCN(CC)S(=O)(=O)c1cc(NC(=O)COC(=O)c2c(C)noc2C)ccc1C,0%,0%,?,13%,4,21µM*
Nc1nccnc1C(=O)Nc1ccc2ccccc2n1,10µM*,.,.,.,7,.
COc1ccc(/C=C(/C#N)C(=O)c2c(Cl)cccc2Cl)cc1,6.3µM*,.,.,.,7,.
CC(C(=O)Nc1cc(Cl)cc(Cl)c1)N1CCN(c2ccc(O)cc2)CC1 (stereo not drawn),20µM*,.,.,.,13,.
COC(=O)C(Br)(C(=O)OC)C(OC)(C(=O)OC)C(=O)OC,0.71µM*,.,.,.,1,.
COc1cc(/C=N\Nc2nc3ccccc3[nH]2)cc(OC)c1OC,0%,-1%,14%,-8%,-8,5.8µM*
CC(=O)c1c(C(C)=O)c(C)n(-c2ccc(C)c(NC(=O)c3ccccc3Cl)c2)c1C,0%,0%,-9%,-3%,-16,15µM*
Cc1cc(Nc2cccc(C(F)(F)F)c2)nc2ccc(NC(=O)c3cncc(Br)c3)cc12,-13%,4%,-21%,7%,0,21µM*
O=[N+]([O-])c1ccc(Oc2ccc(S(=O)(=O)Nc3ccccc3)cc2)cc1,.,3%,-2%,-11%,0,18µM*
C=CCN(c1ccccc1)S(=O)(=O)c1cccc(C(=O)N2CC(C)CC(C)C2)c1 (stereo not drawn),75%,5%,?,3%,5,21µM*
COc1ccccc1NC(=O)C(=O)N1N=C(C(C)C)CC1(O)C(F)(F)F (stereo not drawn),22%,-1%,-21%,.,-8,23µM*
Oc1c(C(c2ccccn2)N2CCCCC2)cc(Cl)c2cccnc12 (stereo not drawn),?,0%,?,2%,3,?
COC(=O)Nc1[nH]ncc1[N+](=O)[O-],35µM*,0%,1%,-2%,1,17%
COc1ccc2cc(C(=O)N3CCN(S(=O)(=O)c4cc(C)ccc4C)CC3)c(C)nc2c1,3%,.,.,.,10,.
COc1ccccc1NC(=O)c1ccc(S(=O)(=O)N2CCOCC2)cc1,0%,0%,-7%,2%,-3,-13%
CC1(C)CN=C(SCc2ccc(C(C)(C)C)cc2)NC1,-10%,.,.,.,-1,.
Cc1c(CCC(=O)N2CCC[C@H]2C(=O)O)c(=O)oc2c(C)c3oc4c(c3cc12)CCCC4,34%,-3%,-9%,-4%,-1,6.5µM*
CCOC(=O)C1=C(Nc2ccccc2)O/C(=C\c2ccc(OC(F)F)cc2OC(F)F)C1=O,8%,.,.,.,6,.
Cc1ccc(-c2noc(CCC(=O)Nc3cccc(S(=O)(=O)NC4=NCCC4)c3)n2)cc1,?,.,.,.,-10,.
COc1ccc(NC(=O)Cn2c(=O)c(CNc3ccccc3)cc3cc(OC)c(OC)cc32)cc1,?,.,.,.,16,.
O=C(Cc1ccccc1)Nc1ncnc2c1C(c1ccccc1)c1c(ccc3ccccc13)O2 (stereo not drawn),15%,5%,?,.,-4,5.2µM*
COc1ccc2c(CN(C)CCOc3ccc(F)cc3)cc(=O)oc2c1,?,.,.,.,2,.
O=c1cc(CO)oc(CN2CCCC2)c1O,-1%,-1%,-4%,.,1,13%
SMILES,12-LOX inh,Nrf2 ARE act,A549 viability,ERG-DNA inh,LDHA inh,Nrf2 inh
Cc1oc(-c2nc(C#N)c(NC(C)c3ccccc3)o2)cc1S(=O)(=O)N1CCCC1 (stereo not drawn),1%,.,.,.,7,.
Cc1cccc(Nc2nc(-c3ccc(C)cc3C)cs2)c1,?,.,.,.,-1,.
COc1ccccc1-n1cnnc1SCC(=O)NC(C)c1ccc(-c2ccccc2)cc1 (stereo not drawn),1.6µM*,.,.,.,3,.
C/C(=N\NC(=S)NC1CCCCC1)c1ccccc1,25µM*,4%,13%,2%,-2,22%
CC(CN1CCCCC1)NC(=O)c1cc(-c2ccccn2)nc2ccc(Cl)cc12 (stereo not drawn),3%,0%,1%,-2%,-6,-11%
CCOC(=O)Nc1ccc(NS(=O)(=O)c2ccccc2Br)cc1,?,.,.,.,-17,.
CSc1ncc(Cl)c(C(=O)N(Cc2ccc(N(C)C)cc2)Cc2ccco2)n1,-29%,?,13%,0%,3,?
COCCNc1ncc(-c2cccc(OC)c2)c2c1OCC2,-1%[176 µM],.,.,.,.,.
CSc1ccccc1C(=O)Nc1ccccc1Sc1ccccc1,?,.,.,.,0,.
Cc1cccc(C)c1-n1c(SCC(=O)Nc2ccc(C(=O)O)cc2)nnc1-c1cccc([S+](=O)([O-])N2CCCC2)c1,.,.,.,.,-1,.
O=C(Nc1nc2cc3c(cc2s1)OCCO3)c1cccc(N2C(=O)CCC2=O)c1,52%,3%,0%,0%,-2,-21%
O=C(C1=C[C@@H](c2ccc(C(F)(F)F)cc2)C[C@@H](OCc2ccc(CO)cc2)O1)N1CCN(Cc2ccc3c(c2)OCO3)CC1,10%,0%,-22%,10%,0,16µM*
C(=N\Nc1ccccc1)/c1cc(/C=N/Nc2ccccc2)cc(/C=N/Nc2ccccc2)c1,-78%,.,.,.,-1,.
COc1ccc(C(=O)C(C)Oc2cccc(NC(=O)c3cccc([N+](=O)[O-])c3)c2)cc1 (stereo not drawn),?,0%,-9%,-3%,-4,26µM*
CC(C)CCn1nc(C(=O)OCC(=O)Nc2ccc(Cl)cc2F)c2ccccc2c1=O,-5%,.,.,.,-14,.
CCN(CC)c1ccc(NS(=O)(=O)c2cc3[nH]c(=O)c(=O)[nH]c3cc2C)c(C)c1,45µM*,0%,-5%,1%,33,6%
CC1CCN(CCOCCOc2ccc(Br)cc2Cl)CC1,?,4%,?,-1%,?,-2%
CC(Sc1n[nH]c(-c2cccs2)n1)C(=O)Nc1cccc(Cl)c1Cl (stereo not drawn),3%,.,.,.,16,.
Fc1ccc(/C=N/Nc2c(Cl)cc(Cl)cc2Cl)c(F)c1,40µM*,.,.,.,2,.
COc1ccc(CNC(=S)Nc2ccccc2Cl)cc1,?,5%,24%,-3%,-10,12%
COc1ccc(CNc2ccc([N+](=O)[O-])cn2)cc1,0%,5%,-17%,-5%,6,?
O=C(Nc1ccncc1)c1cccs1,41%,1%,-5%,-8%,1,8%
